The record followed here is PubChem BioAssay AID1851 (National Center for Advancing Translational Sciences (NCATS), 2009).

Where “and” joins values, the source holds several entries; their conditions need not be identical. Identical values can stand only once. About 5,800 (36%) of roughly 16,000 compounds were called active. Roughly 23% stayed inconclusive and do not appear here. The call rests on the fitted dose curve; in most records, active means well fitted curve in the direction sought with a large enough effect; inconclusive means small, poorly fitted or top-dose-only effect, or effect the other way; inactive means no such curve, though single readings can be large or run the other way. This is one part of the list. The source holds several records for some structures; these can differ, active in one and inactive in another.

Broadly, the AC50 is the concentration at which the activity in the assay is half-maximal.
On the % scale 0 is the no-effect control and ±100 the full control effect.

Cytochrome P450 2C19 (Homo sapiens), sequence (P33261 whole entry, looked up): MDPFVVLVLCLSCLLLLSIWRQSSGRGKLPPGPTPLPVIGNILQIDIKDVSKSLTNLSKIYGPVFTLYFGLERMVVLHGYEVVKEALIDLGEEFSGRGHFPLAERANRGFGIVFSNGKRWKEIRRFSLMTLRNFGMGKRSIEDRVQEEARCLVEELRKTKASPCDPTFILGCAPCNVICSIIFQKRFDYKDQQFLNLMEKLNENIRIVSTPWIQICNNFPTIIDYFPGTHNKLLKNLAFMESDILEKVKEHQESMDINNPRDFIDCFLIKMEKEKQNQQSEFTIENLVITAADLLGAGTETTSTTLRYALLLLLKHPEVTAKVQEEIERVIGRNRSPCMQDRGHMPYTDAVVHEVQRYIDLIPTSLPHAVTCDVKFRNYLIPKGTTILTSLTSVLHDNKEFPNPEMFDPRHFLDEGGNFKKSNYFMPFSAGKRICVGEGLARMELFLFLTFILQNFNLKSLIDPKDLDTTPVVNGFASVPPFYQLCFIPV

This test addresses Cytochrome P450 2C19 (Homo sapiens) (UniProt P33261). Put plainly: Cytochrome panel assay with activity outcomes. Conditions: recombinant CYP, pro-luciferin dealkylation, luminescence, p450-cyp2c19; series mostly up to 57.1 µM; activity, negative = inhibition: at the top concentration.
`O=C(Nc1ccccc1N1CCOCC1)c1ccc([N+](=O)[O-])cc1`: the “activity, negative = inhibition” value was -15.9% (inactive).

As for `COCC(=O)N1CCC2(CCN(Cc3ccccc3OC)CC2)CC1`, the “activity, negative = inhibition” value is 15.4% (inactive).

For the compound `CSc1ncnc2c1ncn2[C@@H]1O[C@@H](CO)[C@H](O)O[C@@H]1O`, the “activity, negative = inhibition” value was 41% [at 11.4 µM] (inactive).

`CCCCOC(=O)Nc1ccccc1C(=O)OC`: the AC50 was 14.1 µM (active).

For the compound `Cc1cccc(C)c1NC(=O)/C(C#N)=C/c1cccs1`, the AC50 was 4.47 µM (active).

`O=C(O)C1=CC(=C(c2ccc(O)c(C(=O)O)c2)c2ccc(O)c(C(=O)O)c2)C=CC1=O`: the half-maximal activity concentration (AC50) is 25.1 µM (active).

As to `CN(CCC(=O)O)S(=O)(=O)c1ccccc1`, the activity, negative = inhibition is -21.5% [at 11.4 µM] (inactive).

Consider `C[C@]12CC3CC(N)(C1)C[C@@](C)(C3)C2`, for which the AC50 entry is “inactive and 10 µM (active)”.

On to `COc1ccccc1-c1c(C(F)(F)F)oc2cc(OC(=O)c3cccc([N+](=O)[O-])c3C)ccc2c1=O`, for which the half-maximal activity concentration (AC50) was 0.631 µM (active).

Take `CCCCCC1CCC(C(=O)NNC(=S)NCC)CC1` (stereo not given): the concentration at half-maximal activity (AC50) was 17.8 µM (active).

Take `Cc1cc(O)c(-c2cc(O)c(C)cc2O)cc1O`: the concentration at half-maximal activity (AC50) was 0.794 µM (active).

For `CCn1cc(C(=O)O)c(=O)c2cnc(N3CCNCC3)nc21`, the “activity, negative = inhibition” value was 32.6% [at 25.6 µM] (inactive).

`CCNc1ncc2nc(-c3ccccc3)c(=O)n(CCc3ccccc3)c2n1`: the AC50 was 1 µM (active).

Regarding `S=c1[nH]nc(C2CCCCC2)n1/N=C/c1cccs1`, the AC50 was 0.708 µM (active).

In the case of `C=C(C)CN(CC#N)CC(=C)C`, the activity, negative = inhibition is 27.9% [at 11.4 µM] (inactive).

Take `COc1ccc(-c2nc(C(=O)N3CCN(C)CC3)sc2-c2ccc(OC)cc2)cc1`: the “activity, negative = inhibition” value is -28.6% (inactive).

Regarding `C=CCSc1nc(C)cc(/C=C\c2ccccc2)c1C#N`, the AC50 was 5.62 µM (active).

`COc1cc(C2C(C#N)=C(N)OC3=C2C(=O)CCC3)c([N+](=O)[O-])cc1OC` (stereo not given): the “activity, negative = inhibition” value was -22.1% (inactive).

Regarding `O=S(=O)(O)c1ccc2c(N=Nc3cccc4ccccc34)c(O)c(S(=O)(=O)O)cc2c1`, the “activity, negative = inhibition” value is 13.7% [at 11.4 µM] (inactive).

Consider `Cc1cc(C)n(-c2ccc(F)cc2)c(=O)c1C(=O)O`, for which the “activity, negative = inhibition” value was 10.6% (inactive).

For the compound `Cc1noc(C)c1-c1nc(NCCN2CCOCC2)c2ccccc2n1`, the AC50 is 7.94 µM (active).

On to `O=C(Nc1ccc2nc(SCc3ccc(Cl)cc3)sc2c1)c1ccccc1C(=O)N1CCOCC1`, for which the AC50 was 3.98 µM (active).

With `COc1ccc(-n2c(N)c(C(=O)NCc3ccco3)sc2=S)cc1`, the concentration at half-maximal activity (AC50) is 17.8 µM (active).

On to `O=C(CSc1nc2ccccc2s1)NNC(=S)Nc1ccc(Br)cc1`, for which the AC50 is 2.82 µM (active).

For the compound `COc1ccccc1CN(Cc1cc2cc3c(cc2[nH]c1=O)OCCO3)Cc1nnnn1Cc1ccco1`, the half-maximal activity concentration (AC50) was 7.08 µM (active).

For `CN=C1S/C(=C\c2ccc(Sc3ccc(Cl)cc3)o2)C(=O)N1C`, the “activity, negative = inhibition” value was -21.7% (inactive).

Take `CO[C@H]1COC(=O)C/C=C\[C@H](C)[C@@H](OC)COC(=O)[C@H](Cc2ccccc2)NC(=O)C/C=C\[C@@H]1C`: the “activity, negative = inhibition” value was -37.5% [at 11.4 µM] (inactive).

For the compound `CCCNC(=O)OC[C@H]1O[C@@H](CCO/N=C2/[C@H]3O[C@@H]3[C@@H](O)[C@H]3[C@H]2CCn2c(=O)n(-c4ccccc4)c(=O)n23)C=C[C@@H]1Oc1ccc(OC)cc1`, the “activity, negative = inhibition” value is -3.58% [at 11.4 µM] (inactive).

Take `O=S(=O)(NCc1cc(-c2ccccc2Cl)no1)c1ccc(Cl)cc1`: the AC50 was 0.0562 µM (active).

In the case of `CCOC(=O)Oc1c(OC)cc(C(=O)O[C@H]2C[C@H]3CN4CCc5c([nH]c6cc(OC)ccc56)[C@@H]4C[C@H]3[C@@H](C(=O)OC)[C@@H]2OC)cc1OC`, the activity, negative = inhibition is 18.1% [at 25.6 µM] (inactive).

Turning to `COc1ccc(C(=O)N2CCC3(CC2)CCN(C(c2ccccc2)c2ccccc2)CC3)cc1`, the “activity, negative = inhibition” value is -41.3% (inactive).

Regarding `C/C(=N/NS(=O)(=O)c1ccc(C)cc1)c1cccc(NC(=O)c2cccc(Cl)c2)c1`, the concentration at half-maximal activity (AC50) was 2 µM (active).

Take `CCN(CC)c1nc(Nc2ccccc2)nc(Oc2ccc(C(=O)OC)cc2)n1`: the AC50 is 7.94 µM (active).

With `O=C(CCCN1C(=O)c2cccc3cccc(c23)C1=O)N1CCc2ccccc2C1`, the AC50 is 3.98 µM (active).

With `COc1cc(/C=N/NC(=O)c2cccs2)ccc1OCc1ccccc1`, the half-maximal activity concentration (AC50) was 1.41 µM (active).

As for `CN(C)c1ccc(-c2nccc(NCc3ccccc3)n2)cc1`, the AC50 is 25.1 µM (active).

Turning to `CCN(c1nc(N)c(C(=O)N=C(N)N)nc1Cl)C(C)C`, the “activity, negative = inhibition” value is -25.6% (inactive).

Regarding `CC(C)C(=O)Nc1ccc(C(=O)NNC(=O)C(c2ccccc2)c2ccccc2)cc1`, the “activity, negative = inhibition” value was -14.8% (inactive).

Take `C=C[C@@]1(C)CC(=O)[C@@]2(O)[C@@]3(C)[C@H](O)CCC(C)(C)[C@@H]3[C@H](O)[C@H](OC(C)=O)[C@]2(C)O1`: the “activity, negative = inhibition” value was -17.4% (inactive).

With `c1cncc(-c2cncnc2-n2ccnc2)c1`, the “activity, negative = inhibition” value was -34.8% (inactive).

On to `NC(=O)Nn1c(CCC(=O)O)ccc1-c1ccc(F)cc1`, for which the AC50 result is “inactive”.

With `O=C(Oc1ccccc1)N1CCC2(CCCN(c3ccccn3)C2)CC1`, the AC50 was 7.94 µM (active).

Consider `O=C(CCn1nc(-c2ccc(Cl)cc2)ccc1=O)NCc1ccccn1`, for which the “activity, negative = inhibition” value was -24.9% (inactive).

With `COCCn1c(=O)c(-c2cc(F)cc(F)c2)nc2cncnc21`, the “activity, negative = inhibition” value was -22% (inactive).

With `COc1ccc(-n2cnnc2)cc1`, the “activity, negative = inhibition” value is -18.6% (inactive).
